# About 83,000 compounds went through this panel and 20% of them were active in at least one assay; those are over-represented in the sample as a whole.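 Compound tested at a single concentration for 48 hours in 96-well plates; a percent growth value below 10 was scored as active.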 A number with no mark means an inactive call. Activity calls are given as the source filed them.
# Test system: SNB-19 CNS
# Experiment: NCI-60 one-dose screen, 48 h (100 = growth as untreated, 0 = no growth, -100 = all killed)
# Conditions: 10 µM unless noted
row,SMILES,growth
1,O=C(CSc1nc2ccc([N+](=O)[O-])cc2[nH]1)Nc1ccc(F)c(Cl)c1,11.6%
2,Cc1cc(C)c(O)c(CNCCCCCCNCc2cc(C)cc(C)c2O)c1,-46.1% (active)
3,CS(=O)(=O)c1cccnn1,102%
4,Cc1ccc(S(=O)(=O)Nc2ccccc2)cc1N,108%
5,Nc1cc(C(=O)O)[nH]c(=S)n1,97.5%
6,COc1ccc(-c2nc3ccccn3c2/C=C/C(=O)c2cc(OC)c(OC)c(OC)c2)cc1OC,29.8%
7,O=C(Nc1cccc2cccnc12)c1cc(C(=O)c2ccc(Cl)cc2)n2ccc(-c3ccncc3)cc12,104%
8,Cc1cccc(C[C@H](NC(=O)Nc2ccc(C)cc2F)C(=O)N[C@@H]2C(=O)N3C[C@H](O)C[C@H]3C(=O)N3CCN(C)C[C@H]3C(=O)N[C@@H](C)C(=O)N3C[C@H](C)C[C@H]3C(=O)O[C@H]2C)c1,22.7%
9,O=C1COCCN1c1ccc(NCc2cn(Cc3cccc4ccccc34)c3ccccc23)cc1,97.9%
10,COc1ncnc2c(-c3ccccc3)cn(COCc3ccccc3)c12,78%
11,O=C1CN(Cc2ccc(C(=O)NO)cc2)C(=O)[C@@H](Cc2ccccc2)N1,98.5%
12,CC(C)C1=NOC(=O)C1=Cc1cn(-c2ccco2)nc1-c1ccccc1,89.8%
13,c1ccc(-c2nnc(-c3c[nH]c4ncccc34)s2)cc1,91.7%
14,COCCCNc1nc(NC(=O)c2cc(Br)cc(C(F)(F)F)c2)cc(-c2cccnc2)n1,95.9%
15,CCn1cc(-c2cc(-c3ccc(Cl)cc3)nc(N)n2)c(-c2ccc(Br)cc2)n1,88.7%
16,CCOC(CNC(=O)c1cccc([N+](=O)[O-])c1)OCC,103%
17,Cc1cccc([N+](=O)[O-])c1I,106%
18,CCOc1cc(NC(=O)c2ccccc2)c(OCC)cc1N,105%
19,CN(C)CCOc1ccc(/C(=C(/CCCl)c2ccccc2)c2ccccc2)cc1,36.2%

row,SMILES,growth
1,Nc1nc(N)c2c(n1)NC(c1ccc(F)cc1)C1CCc3ccccc3C1=N2 (stereo unspecified),70.7%
2,CNC(=O)c1cc(Oc2ccc3nc(NC(=O)c4ccc5ncccc5c4)sc3c2)ccn1,95.1%
3,CC1(C)CC[C@]23CC[C@]4(C)[C@H](CC[C@@H]5[C@@]6(C)C/C(=C/c7ccncc7)C(=O)C(C)(C)[C@@H]6CC[C@]54C)[C@H]2[C@H]1OC3=O,17.3% [100 µM]
4,CC1=CC[C@@H]2C(C)(C)C(=O)CC[C@@]2(C)[C@@H]1COc1ccc2ccc(=O)oc2c1,81%
5,COc1ccc(/C=C/C=C\C(=O)c2ccc(-n3ccnc3)cc2)cc1,87.6%
6,CCc1cccc(Cl)c1,104%
7,Cc1ccc(S(=O)(=O)n2cc(C(=O)C(=O)N3CCCCC3)c3ccccc32)cc1,97.7%
8,Cn1cc(-c2noc(-c3cn(C)c4ncc(F)cc34)n2)c2cc(Cl)ccc21,70.1%
9,O=C(Nc1cccc2ccccc12)c1cc2ccccc2cc1O,22.9%
10,C#C[C@]1(O)CC[C@H]2[C@@H]3CC=C4c5nc(Nc6ncccn6)sc5CC[C@]4(C)[C@H]3CC[C@@]21C,64.8%
11,CC(=O)OC[C@]12CC[C@@H](C(=O)CBr)[C@@H]1[C@H]1CC[C@@H]3[C@@]4(C)CCCNC(C)(C)[C@@H]4CC[C@@]3(C)[C@]1(C)CC2,-93.4% [100 µM] (active)
12,O=S(=O)(c1ccc(N/N=C\c2ccccc2Cl)cc1)c1ccc(N/N=C/c2ccccc2Cl)cc1,90.4%
13,Nc1nc(Cl)c2ncn(Cc3cc4c(cc3I)OCO4)c2n1,61.9%
14,Cc1ccc2c(c1)/C(=N\N=C/c1cn(C(C)C)c3ccccc13)C(=O)N2,76.5%
15,O=C1CC(c2ccccc2)Cc2nc3ccc(Cl)cc3cc21 (stereo unspecified),24.9%
16,C=C(C)[C@@H]1CC[C@]2(C(N)=O)CC[C@]3(C)[C@H](CC[C@@H]4[C@@]5(C)CC[C@H](O)C(C)(C)[C@@H]5CC[C@]43C)[C@@H]12,1.3% [100 µM] (active)
17,COc1ccc(-c2cc(-c3ccc(Cl)cc3)nc(SCCCCCCC(=O)NO)n2)cc1,35.9%
18,Cc1cc[n+](CCCCCCCCCC[n+]2ccc(C)cc2)cc1,104%
19,CCCSc1nc(N)nc2nc[nH]c12,102%

# Test system: U251 CNS
# Experiment: as above
# Conditions: 10 µM unless noted
row,SMILES,growth
1,O=C(CSc1nc2ccc([N+](=O)[O-])cc2[nH]1)Nc1ccc(F)c(Cl)c1,11.6%
2,Cc1cc(C)c(O)c(CNCCCCCCNCc2cc(C)cc(C)c2O)c1,-59.2% (active)
3,CS(=O)(=O)c1cccnn1,92.9%
4,Cc1ccc(S(=O)(=O)Nc2ccccc2)cc1N,101%
5,Nc1cc(C(=O)O)[nH]c(=S)n1,95%
6,COc1ccc(-c2nc3ccccn3c2/C=C/C(=O)c2cc(OC)c(OC)c(OC)c2)cc1OC,7.81% (active)
7,O=C(Nc1cccc2cccnc12)c1cc(C(=O)c2ccc(Cl)cc2)n2ccc(-c3ccncc3)cc12,103%
8,Cc1cccc(C[C@H](NC(=O)Nc2ccc(C)cc2F)C(=O)N[C@@H]2C(=O)N3C[C@H](O)C[C@H]3C(=O)N3CCN(C)C[C@H]3C(=O)N[C@@H](C)C(=O)N3C[C@H](C)C[C@H]3C(=O)O[C@H]2C)c1,26.5%
9,O=C1COCCN1c1ccc(NCc2cn(Cc3cccc4ccccc34)c3ccccc23)cc1,74.5%
10,COc1ncnc2c(-c3ccccc3)cn(COCc3ccccc3)c12,60.1%
11,O=C1CN(Cc2ccc(C(=O)NO)cc2)C(=O)[C@@H](Cc2ccccc2)N1,92.4%
12,CC(C)C1=NOC(=O)C1=Cc1cn(-c2ccco2)nc1-c1ccccc1,75.6%
13,c1ccc(-c2nnc(-c3c[nH]c4ncccc34)s2)cc1,93.2%
14,COCCCNc1nc(NC(=O)c2cc(Br)cc(C(F)(F)F)c2)cc(-c2cccnc2)n1,85.9%
15,CCn1cc(-c2cc(-c3ccc(Cl)cc3)nc(N)n2)c(-c2ccc(Br)cc2)n1,87%
16,CCOC(CNC(=O)c1cccc([N+](=O)[O-])c1)OCC,97.6%
17,Cc1cccc([N+](=O)[O-])c1I,93.8%
18,CCOc1cc(NC(=O)c2ccccc2)c(OCC)cc1N,106%
19,CN(C)CCOc1ccc(/C(=C(/CCCl)c2ccccc2)c2ccccc2)cc1,-54.6% (active)

row,SMILES,growth
1,Nc1nc(N)c2c(n1)NC(c1ccc(F)cc1)C1CCc3ccccc3C1=N2 (stereo unspecified),41.8%
2,CNC(=O)c1cc(Oc2ccc3nc(NC(=O)c4ccc5ncccc5c4)sc3c2)ccn1,93.6%
3,CC1(C)CC[C@]23CC[C@]4(C)[C@H](CC[C@@H]5[C@@]6(C)C/C(=C/c7ccncc7)C(=O)C(C)(C)[C@@H]6CC[C@]54C)[C@H]2[C@H]1OC3=O,39.2% [100 µM]
4,CC1=CC[C@@H]2C(C)(C)C(=O)CC[C@@]2(C)[C@@H]1COc1ccc2ccc(=O)oc2c1,87.5%
5,COc1ccc(/C=C/C=C\C(=O)c2ccc(-n3ccnc3)cc2)cc1,83.3%
6,CCc1cccc(Cl)c1,105%
7,Cc1ccc(S(=O)(=O)n2cc(C(=O)C(=O)N3CCCCC3)c3ccccc32)cc1,91.3%
8,Cn1cc(-c2noc(-c3cn(C)c4ncc(F)cc34)n2)c2cc(Cl)ccc21,19.4%
9,O=C(Nc1cccc2ccccc12)c1cc2ccccc2cc1O,8.21% (active)
10,C#C[C@]1(O)CC[C@H]2[C@@H]3CC=C4c5nc(Nc6ncccn6)sc5CC[C@]4(C)[C@H]3CC[C@@]21C,21.9%
11,CC(=O)OC[C@]12CC[C@@H](C(=O)CBr)[C@@H]1[C@H]1CC[C@@H]3[C@@]4(C)CCCNC(C)(C)[C@@H]4CC[C@@]3(C)[C@]1(C)CC2,-88.6% [100 µM] (active)
12,O=S(=O)(c1ccc(N/N=C\c2ccccc2Cl)cc1)c1ccc(N/N=C/c2ccccc2Cl)cc1,90.1%
13,Nc1nc(Cl)c2ncn(Cc3cc4c(cc3I)OCO4)c2n1,53.5%
14,Cc1ccc2c(c1)/C(=N\N=C/c1cn(C(C)C)c3ccccc13)C(=O)N2,63.6%
15,O=C1CC(c2ccccc2)Cc2nc3ccc(Cl)cc3cc21 (stereo unspecified),18.8%
16,C=C(C)[C@@H]1CC[C@]2(C(N)=O)CC[C@]3(C)[C@H](CC[C@@H]4[C@@]5(C)CC[C@H](O)C(C)(C)[C@@H]5CC[C@]43C)[C@@H]12,-69.3% [100 µM] (active)
17,COc1ccc(-c2cc(-c3ccc(Cl)cc3)nc(SCCCCCCC(=O)NO)n2)cc1,19%
18,Cc1cc[n+](CCCCCCCCCC[n+]2ccc(C)cc2)cc1,105%
19,CCCSc1nc(N)nc2nc[nH]c12,107%
